Results taken from PubChem BioAssay (NCI).
The panel holds about 83,000 compounds, 20% with a hit somewhere; the sample as a whole holds those more often.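 Results are percent growth after 48 hours of single-concentration exposure. 100 means growth as in untreated cells, lower positive values show inhibition; negative values down to -100 show cell death.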 The source made the active and inactive calls. The calls were made as follows: active = growth percent below 10; inactive = the rest.

What was measured:
Assay in all cases: NCI-60 one-dose screen, 48 h (100 = growth as untreated, 0 = no growth, -100 = all killed)
Conditions in all cases: 10 µM
EKVX NSCLC = system: EKVX NSCLC
SN12C renal = system: SN12C renal
UO-31 renal = system: UO-31 renal
TK-10 renal = system: TK-10 renal
ACHN renal = system: ACHN renal
CAKI-1 renal = system: CAKI-1 renal
A498 renal = system: A498 renal
CCRF-CEM leukemia = system: CCRF-CEM leukemia
MOLT-4 leukemia = system: MOLT-4 leukemia
RPMI-8226 leukemia = system: RPMI-8226 leukemia
OVCAR-8 ovarian = system: OVCAR-8 ovarian
OVCAR-5 ovarian = system: OVCAR-5 ovarian
OVCAR-4 ovarian = system: OVCAR-4 ovarian
SK-OV-3 ovarian = system: SK-OV-3 ovarian
IGROV1 ovarian = system: IGROV1 ovarian
OVCAR-3 ovarian = system: OVCAR-3 ovarian
HS 578T breast = system: HS 578T breast
NCI/ADR-RES ovarian = system: NCI/ADR-RES ovarian
T-47D breast = system: T-47D breast
SR leukemia = system: SR leukemia

SMILES	growth (EKVX NSCLC)	growth (SN12C renal)	growth (UO-31 renal)	growth (TK-10 renal)	growth (ACHN renal)	growth (CAKI-1 renal)	growth (A498 renal)	growth (CCRF-CEM leukemia)	growth (MOLT-4 leukemia)	growth (RPMI-8226 leukemia)	growth (OVCAR-8 ovarian)	growth (OVCAR-5 ovarian)	growth (OVCAR-4 ovarian)	growth (SK-OV-3 ovarian)	growth (IGROV1 ovarian)	growth (OVCAR-3 ovarian)	growth (HS 578T breast)	growth (NCI/ADR-RES ovarian)	growth (T-47D breast)	growth (SR leukemia)
c1ccc2c(c1)oc1c3cccnc3ccc21	64.4% (inactive)	93.2% (inactive)	44.2% (inactive)	118% (inactive)	87.9% (inactive)	84.1% (inactive)	87.2% (inactive)	111% (inactive)	61.4% (inactive)	97.1% (inactive)	99.7% (inactive)	100% (inactive)	83% (inactive)	87.7% (inactive)	54.4% (inactive)	106% (inactive)	93.1% (inactive)	99.7% (inactive)	39% (inactive)	–
CC1CN(Cc2ccccc2)C(=O)NC1=O (configuration not stated)	121% (inactive)	91.1% (inactive)	85.7% (inactive)	104% (inactive)	109% (inactive)	116% (inactive)	121% (inactive)	103% (inactive)	94.2% (inactive)	–	103% (inactive)	115% (inactive)	123% (inactive)	111% (inactive)	124% (inactive)	135% (inactive)	108% (inactive)	107% (inactive)	97.2% (inactive)	101% (inactive)
C=C(Cl)[C@@](Cl)(CBr)CC[C@@H](Br)C(C)(C)Cl	-79% (active)	72% (inactive)	-96.8% (active)	-98.9% (active)	-99.4% (active)	-98.7% (active)	99.3% (inactive)	94.3% (inactive)	81.1% (inactive)	-59.4% (active)	–	-46.3% (active)	-37% (active)	93.5% (inactive)	29.6% (inactive)	-96.2% (active)	-29% (active)	-66.6% (active)	-58.9% (active)	–
N#Cc1c(C#N)c(SSc2c(C#N)c(C#N)c(N)n2-c2ccccc2)n(-c2ccccc2)c1N	107% (inactive)	99.3% (inactive)	81.2% (inactive)	107% (inactive)	101% (inactive)	118% (inactive)	92.1% (inactive)	126% (inactive)	106% (inactive)	125% (inactive)	–	91.8% (inactive)	76.8% (inactive)	115% (inactive)	94.5% (inactive)	127% (inactive)	99.6% (inactive)	101% (inactive)	96.5% (inactive)	106% (inactive)
COc1ccc(N2C(=O)C3c4[nH]c5ccc(OCc6ccccc6)cc5c4C4CCC(C(C)C)CC4C3C2=O)cc1 (configuration not stated)	115% (inactive)	103% (inactive)	91.7% (inactive)	116% (inactive)	3.44% (active)	94% (inactive)	105% (inactive)	71.9% (inactive)	30.8% (inactive)	86.9% (inactive)	–	84.4% (inactive)	47.7% (inactive)	116% (inactive)	–	109% (inactive)	92.7% (inactive)	109% (inactive)	104% (inactive)	64.6% (inactive)
COc1ccc2c(c1)N(CCO)C1=C(C(=O)OC1)C2c1ccc(OC)c(OC)c1 (configuration not stated)	67% (inactive)	60.8% (inactive)	60.9% (inactive)	59.3% (inactive)	43.7% (inactive)	52.3% (inactive)	14.9% (inactive)	34.2% (inactive)	43.4% (inactive)	62.9% (inactive)	48.7% (inactive)	47.7% (inactive)	64.6% (inactive)	40.5% (inactive)	53.4% (inactive)	-18.2% (active)	31% (inactive)	71.8% (inactive)	45.5% (inactive)	–
CC(C)=CCc1ccc(O)c(=O)cc1C(C)C	13.8% (inactive)	25% (inactive)	-10.4% (active)	18.3% (inactive)	24.8% (inactive)	-8.29% (active)	52.6% (inactive)	9.68% (active)	8.5% (active)	–	12.4% (inactive)	52.4% (inactive)	31.2% (inactive)	18.5% (inactive)	1.88% (active)	43.4% (inactive)	72.7% (inactive)	1.61% (active)	20.4% (inactive)	5.25% (active)
CN(C)CCN1C(=O)c2cccc3cc(N)cc(c23)C1=O	45.2% (inactive)	30.9% (inactive)	-26.8% (active)	32.9% (inactive)	-30.3% (active)	3% (active)	41.8% (inactive)	13.6% (inactive)	-2.12% (active)	1.78% (active)	–	47.2% (inactive)	-5.76% (active)	36.9% (inactive)	-39.9% (active)	56.2% (inactive)	57.6% (inactive)	32.3% (inactive)	12.4% (inactive)	8.08% (active)
O=C(Cc1csc2nc(-c3ccc(Cl)cc3)cn12)N/N=C/c1ccccc1O	32.2% (inactive)	61% (inactive)	27.2% (inactive)	57.1% (inactive)	26.4% (inactive)	34.5% (inactive)	–	20.2% (inactive)	10.5% (inactive)	23.6% (inactive)	41.6% (inactive)	58.2% (inactive)	43.2% (inactive)	52.7% (inactive)	11.7% (inactive)	13.9% (inactive)	–	41.3% (inactive)	57.7% (inactive)	-11.5% (active)
CN1CCCNc2c(c(=O)c2=O)NCCCN(C)CCCNc2c(c(=O)c2=O)NCCCN(C)CCCNc2c(c(=O)c2=O)NCCCN(C)CCCNc2c(c(=O)c2=O)NCCCN(C)CCCNc2c(c(=O)c2=O)NCCCN(C)CCCNc2c(c(=O)c2=O)NCCCN(C)CCCNc2c(c(=O)c2=O)NCCC1	61.7% (inactive)	33.3% (inactive)	17.2% (inactive)	27.1% (inactive)	43.3% (inactive)	54.1% (inactive)	72.5% (inactive)	–	–	–	18.9% (inactive)	99.6% (inactive)	66.5% (inactive)	29.4% (inactive)	47.6% (inactive)	35.9% (inactive)	85% (inactive)	64.9% (inactive)	14.7% (inactive)	–
O=C(C[n+]1ccccc1)c1ccc2ccccc2c1	88.2% (inactive)	93.8% (inactive)	74% (inactive)	102% (inactive)	102% (inactive)	96.7% (inactive)	–	95.9% (inactive)	96% (inactive)	93.4% (inactive)	89% (inactive)	75.9% (inactive)	86.3% (inactive)	101% (inactive)	105% (inactive)	95% (inactive)	–	92% (inactive)	87.2% (inactive)	92.1% (inactive)
